About 2,000 (36%) of roughly 5,500 compounds were called active. Roughly 18% stayed inconclusive and do not appear here. Cut-off read from the data, not from the text of the source: active = normalized growth mostly below about 0.91 (no sharp cut-off); inconclusive = no clear call, values can overlap the other calls; inactive = mostly above about 0.92. The list shows a part of the results.
Assay: chemical genetic growth profiling, strain panel (AID 1159580);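 note: tested at 20 µM; growth read once vehicle control cultures reached saturation at 30 °C; 1 = growth at the plate median or of vehicle wells; lower values mean less growth of the strain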
Conditions: growth OD

Measured: normalized growth

O=C(OC[C@H]1O[C@H](OC(=O)c2cc(O)c(O)c(OC(=O)c3cc(O)c(O)c(O)c3)c2)[C@H](OC(=O)c2cc(O)c(O)c(OC(=O)c3cc(O)c(O)c(O)c3)c2)[C@@H](OC(=O)c2cc(O)c(O)c(OC(=O)c3cc(O)c(O)c(O)c3)c2)[C@@H]1OC(=O)c1cc(O)c(O)c(OC(=O)c2cc(O)c(O)c(O)c2)c1)c1cc(O)c(O)c(OC(=O)c2cc(O)c(O)c(O)c2)c1
active: S. cerevisiae deletion strains, locus YJR075W, strain HOC1, hits give low values 0.104 | S. cerevisiae deletion strains, locus YKL009W, strain mrt4, hits give low values 0.125 | S. cerevisiae deletion strains, locus YKL068W, hits give low values 0.082 | S. cerevisiae deletion strains, locus YKL085W, strain MDH1 (second series), hits give low values 0.0765 | S. cerevisiae deletion strains, locus YKL085W, strain MDH1, hits give low values 0.0765 | S. cerevisiae deletion strains, locus YKL160W, strain elf1, hits give low values 0.761 | S. cerevisiae deletion strains, locus YKL190W, strain CNB1, hits give low values 0.0756 | S. cerevisiae deletion strains, locus YKR001C, strain vps1, hits give low values 0.101 | S. cerevisiae deletion strains, locus YLL001W, strain dnm1, hits give low values 0.693 | S. cerevisiae deletion strains, locus YLL026W, hits give low values 0.689 | S. cerevisiae deletion strains, locus YLR027C, strain aat2, hits give low values 0.82 | S. cerevisiae deletion strains, locus YLR039C, strain RIC1, hits give low values 0.131 | S. cerevisiae deletion strains, locus YLR058C, strain SHM2, hits give low values 0.0679 | S. cerevisiae deletion strains, locus YLR102C, strain apc9, hits give low values 0.0965 | S. cerevisiae deletion strains, locus YLR221C, strain rsa3, hits give low values 0.785 | S. cerevisiae deletion strains, locus YLR258W, strain gsy2, hits give low values 0.807 | S. cerevisiae deletion strains, locus YLR262C, strain YPT6 (second series), hits give low values 0.596 | S. cerevisiae deletion strains, locus YLR262C, strain YPT6, hits give low values 0.149 | S. cerevisiae deletion strains, locus YLR268W, strain sec22, hits give low values 0.115 | S. cerevisiae deletion strains, locus YLR320W, strain mms22, hits give low values 0.777 | S. cerevisiae deletion strains, locus YLR330W, strain CHS5, hits give low values 0.0805 | S. cerevisiae deletion strains, locus YLR342W, strain FKS1 (second series), hits give low values 0.119 | S. cerevisiae deletion strains, locus YLR342W, strain FKS1, hits give low values 0.662 | S. cerevisiae deletion strains, locus YLR357W, strain rsc2, hits give low values 0.656 | S. cerevisiae deletion strains, locus YLR370C, strain arc18, hits give low values 0.334 | S. cerevisiae deletion strains, locus YLR371W, strain rom2, hits give low values 0.0958 | S. cerevisiae deletion strains, locus YLR384C, strain iki3, hits give low values 0.784 | S. cerevisiae deletion strains, locus YLR418C, strain cdc73, hits give low values 0.159 | S. cerevisiae deletion strains, locus YML016C, strain PPZ1, hits give low values 0.0844 | S. cerevisiae deletion strains, locus YML032C, strain rad52, hits give low values 0.103 | S. cerevisiae deletion strains, locus YML120C, strain ndi1, hits give low values 0.617 | S. cerevisiae deletion strains, locus YML124C, strain tub3, hits give low values 0.0933 | S. cerevisiae deletion strains, locus YMR058W, strain fet3, hits give low values 0.901 | S. cerevisiae deletion strains, locus YMR078C, strain ctf18, hits give low values 0.106 | S. cerevisiae deletion strains, locus YMR129W, hits give low values 0.921 | S. cerevisiae deletion strains, locus YMR205C, strain PFK2, hits give low values 0.721 | S. cerevisiae deletion strains, locus YMR223W, strain ubp8, hits give low values 0.0998 | S. cerevisiae deletion strains, locus YMR231W, strain pep5, hits give low values 0.148 | S. cerevisiae deletion strains, locus YMR263W, strain SAP30, hits give low values 0.0929 | S. cerevisiae deletion strains, locus YMR307W, strain GAS1, hits give low values 0.175 | S. cerevisiae deletion strains, locus YNL067W, strain RPL9B, hits give low values 0.0835 | S. cerevisiae deletion strains, locus YNL071W, strain lat1, hits give low values 0.88 | S. cerevisiae deletion strains, locus YNL128W, strain TEP1, hits give low values 0.0962 | S. cerevisiae deletion strains, locus YNL153C, strain GIM3, hits give low values 0.086 | S. cerevisiae deletion strains, locus YNL209W, strain ssb2, hits give low values 0.363 | S. cerevisiae deletion strains, locus YNL233W, strain BNI4, hits give low values 0.0934 | S. cerevisiae deletion strains, locus YNL250W, strain rad50, hits give low values 0.0969 | S. cerevisiae deletion strains, locus YNL271C, strain bni1, hits give low values 0.0916 | S. cerevisiae deletion strains, locus YNL298W, strain CLA4, hits give low values 0.0929 | S. cerevisiae deletion strains, locus YNL307C, strain MCK1, hits give low values 0.102 | S. cerevisiae deletion strains, locus YNL322C, strain KRE1 (second series), hits give low values 0.853 | S. cerevisiae deletion strains, locus YNL322C, strain KRE1, hits give low values 0.0735 | S. cerevisiae deletion strains, locus YNR052C, strain pop2, hits give low values 0.0934 | S. cerevisiae deletion strains, locus YOL006C, strain TOP1, hits give low values 0.155 | S. cerevisiae deletion strains, locus YOL147C, strain pex11, hits give low values 0.0861 | S. cerevisiae deletion strains, locus YOR001W, strain rrp6, hits give low values 0.663 | S. cerevisiae deletion strains, locus YOR061W, strain CKA2, hits give low values 0.065 | S. cerevisiae deletion strains, locus YOR069W, strain VPS5, hits give low values 0.0788 | S. cerevisiae deletion strains, locus YOR070C, strain gyp1, hits give low values 0.404 | S. cerevisiae deletion strains, locus YOR080W, strain dia2, hits give low values 0.349 | S. cerevisiae deletion strains, locus YOR083W, strain WHI5, hits give low values 0.695 | S. cerevisiae deletion strains, locus YOR106W, strain vam3, hits give low values 0.425 | S. cerevisiae deletion strains, locus YOR136W, strain idh2, hits give low values 0.108 | S. cerevisiae deletion strains, locus YOR144C, strain elg1, hits give low values 0.0856 | S. cerevisiae deletion strains, locus YOR184W, strain ser1, hits give low values 0.124 | S. cerevisiae deletion strains, locus YOR265W, strain rbl2, hits give low values 0.845 | S. cerevisiae deletion strains, locus YOR270C, strain vph1, hits give low values 0.438 | S. cerevisiae deletion strains, locus YOR290C, strain snf2, hits give low values 0.169 | S. cerevisiae deletion strains, locus YOR316C, strain cot1, hits give low values 0.0869 | S. cerevisiae deletion strains, locus YPL051W, strain arl3, hits give low values 0.565 | S. cerevisiae deletion strains, locus YPL055C, strain LGE1, hits give low values 0.103 | S. cerevisiae deletion strains, locus YPL078C, strain atp4, hits give low values 0.582 | S. cerevisiae deletion strains, locus YPL106C, strain sse1, hits give low values 0.829 | S. cerevisiae deletion strains, locus YPL240C, strain hsp82, hits give low values 0.889 | S. cerevisiae deletion strains, locus YPL241C, strain CIN2, hits give low values 0.0787 | S. cerevisiae deletion strains, locus YPR119W, strain clb2, hits give low values 0.0923 | S. cerevisiae deletion strains, locus YPR141C, strain kar3, hits give low values 0.096 | S. cerevisiae deletion strains, locus YPR163C, strain tif3, hits give low values 0.102 | S. cerevisiae deletion strains, locus YPR167C, strain met16, hits give low values 0.0927 | S. cerevisiae deletion strains, strain wtn01, hits give low values 0.0926 | S. cerevisiae strains, strain wild type, hits give low values 0.0831
inactive: S. cerevisiae deletion strains, locus YKR026C, strain gcn3, hits give low values 1.03 | S. cerevisiae deletion strains, locus YKR091W, strain srl3, hits give low values 0.968 | S. cerevisiae deletion strains, locus YLL041C, strain sdh2, hits give low values 0.951 | S. cerevisiae deletion strains, locus YLR113W, strain HOG1, hits give low values 1.08 | S. cerevisiae deletion strains, locus YMR125W, strain sto1, hits give low values 1.04 | S. cerevisiae deletion strains, locus YNL183C, strain NPR1, hits give low values 0.988 | S. cerevisiae deletion strains, locus YNL248C, strain rpa49, hits give low values 0.922 | S. cerevisiae deletion strains, locus YNR049C, strain mso1, hits give low values 0.944 | S. cerevisiae deletion strains, locus YOL012C, strain htz1 0.275 | S. cerevisiae deletion strains, locus YOR231W, strain MKK1, hits give low values 1.04 | S. cerevisiae deletion strains, locus YPL256C, strain CLN2, hits give low values 1.14

— PubChem BioAssay AID1159580 (chemical genetic matrix, 2015)
